Screening results deposited in PubChem BioAssay by University of Kansas High Throughput Screening Laboratory.
The entries come from a sample that favours hits as a whole.
Pf apPOL inh = Pf-apPOL DNA polymerase inhibition; actives 0.25% (n = 210,000); inhibition, % at 10 µM; AID 1794808; Recombinant Pf-apPOL, molecular beacon fluorescence, 1.5 h
mHTT CaM bind = inhibitors of human mutant huntingtin-calmodulin interaction. AlphaScreen His-mHTT/GST-CaM binding, luminescence. actives 3.6% (n = 190,000). inhibition, % at 15 µM;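 note: 0% = both proteins with DMSO and 100% = one protein alone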
An asterisk follows results filed as active; i = inactive; · = not tested or not shown; + = active, no number; ! = repeats disagree. Cut-off read from the data, not from the text of the source: active = inhibition above about 50%; inactive = the rest.

SMILES | Pf apPOL inh | mHTT CaM bind
COc1ccc(Cc2nnc(NC(=O)c3cccc(F)c3)s2)cc1 | -5.6 | 2.3
O=C1NN(c2cccc(C(F)(F)F)c2)C(=O)/C1=C/c1ccc([N+](=O)[O-])o1 | -0.6 | 98.0*
O=C(NC1CCCCC1)NC1CCN(c2ccccc2)C1=O (centres undefined) | -0.8 | -3.4
Cc1ccc(C(=O)N2N=C(c3ccc(Br)cc3)CC2c2ccco2)cc1 (centres undefined) | -3.4 | 78.0*
N#Cc1ccsc1NC(=O)CCCSc1ccc(Cl)cc1 | 1.9 | -16.3
Cc1cc(C)cc(N2C(=O)c3ccccc3NC2c2ccc3c(c2)OCO3)c1 (centres undefined) | -0.3 | -14.0
O=C1C=CC(=NS(=O)(=O)c2ccccc2)C=C1Br | -5.2 | 57.0*
COc1cc(OC)cc(-n2nc(C(=O)Nc3ccc(F)cc3Cl)c3ccccc3c2=O)c1 | -4.7 | -6.0
COc1ccc(Cl)cc1S(=O)(=O)Nc1ccc2c(c1)NC(=O)C(C)(C)CO2 | -9.3 | 69.4*
CC(C)c1ccc(C=C2Oc3c(ccc4c3CN(C3CCS(=O)(=O)C3)CO4)C2=O)cc1 (centres undefined) | -10.7 | 13.2
COc1cccc(NC(=O)CN2CCC(c3nc(-c4cccs4)no3)CC2)c1 | -4.4 | -0.1
CCn1nccc1C(=O)N1CCC(c2nc3ccncc3n2CC(C)C)C1 (centres undefined) | -2.3 | 1.4
CC(=O)c1cccc(Nc2nc(-c3ccccn3)cs2)c1 | -11.3 | 86.4*
COc1cc([N+](=O)[O-])ccc1-c1ccc(C(=O)Nc2cccnc2)o1 | 0.2 | 61.1*
COc1ccccc1CNS(=O)(=O)c1ccc(OC)c(OC)c1 | -5.7 | -2.0
C(=NN=Cc1cccnc1)c1cccnc1 | 0.6 | ·
CSc1cccc2sc(N(CC3CCCO3)C(=O)c3ccc4c(c3)OCCO4)nc12 (centres undefined) | -0.9 | 2.0
COc1ccc(C2C=C(c3ccc(Cl)cc3)Nc3ncnn32)c(OC)c1OC (centres undefined) | -2.9 | 89.0*
COc1ccc([C@@H]2C[C@H](c3ccccc3)Oc3cc(OC)c(OC)c(OC)c32)cc1 | -3.8 | 18.3
COc1cc(Cl)ccc1C(=O)N1CCCN(C2CCN(CC3CC3)C2=O)CC1 (centres undefined) | -1.0 | -1.2
COc1ccc(/C=C(\C#N)c2nn(CCO)c(N)c2C#N)c(OC)c1 | -1.2 | -1.1
OC(COCCC12CC3CC(CC(C3)C1)C2)CN1CCN(Cc2ccccc2)CC1 (centres undefined) | -1.4 | 56.6*
O=C(CN1C(=O)C(=O)c2ccccc21)c1ccc(Cl)cc1 | -9.6 | 0.2
O=C(Nc1ccccc1-c1nc2ccccc2[nH]1)c1ccccc1F | 4.9 | 34.0
O=c1/c(=C/c2ccccc2F)sc2nc(-c3ccccc3)nn12 | -3.0 | 2.0
SMILES | Pf apPOL inh | mHTT CaM bind
Cc1ccc(-c2nc(N3CCC(C(N)=O)(N4CCCCC4)CC3)c3ccccc3n2)cc1 | -3.0 | 53.0*
O=S(=O)(c1ccc(Cl)c(Cl)c1Cl)n1nnc2ccccc21 | -4.5 | -8.0
CC(=O)Nc1ccc(C(=O)N2CCc3cn(CC(C)C)c4cccc(c34)C2)cc1 | -1.3 | 72.5*
Cc1ccc(C=C2Oc3c(ccc4c3CN(Cc3ccccn3)CO4)C2=O)o1 | 4.0 | 100.2*
Cc1cc(NC(=O)CN2CCc3ccccc3C2C(=O)N2CCCCC2)ccc1F (centres undefined) | -1.1 | 2.1
NC(=O)c1ccc(Oc2cccc(Oc3ccc(C(N)=O)cc3)c2)cc1 | 0.8 | -0.9
CC(CNC(=O)C1CCN(c2cnn(C)c(=O)c2)CC1)c1ccccc1 (centres undefined) | -2.1 | 6.8
COc1cc(NC(=O)N2CC(C)Oc3ccccc32)cc(OC)c1OC (centres undefined) | -6.9 | 0.3
CC(=O)c1ccc(S(=O)(=O)N2CCC(c3noc(-c4cccc(F)c4)n3)CC2)cc1 | -7.8 | -0.7
COc1cc2c(cc1OC)C(COc1ccc(F)cc1)N(C(=O)C1CC1)CC2 (centres undefined) | -6.6 | 27.0
Cc1ccc(Cl)c(NC(=O)c2cn3c(n2)CCCC3)c1 | 1.2 | 1.0
Cc1ccccc1NC(NC(=O)c1cccs1)C(=O)c1ccccc1 (centres undefined) | 2.1 | 21.0
COc1cc(O)c(C(CCN2CCCC(C)C2)c2cc(OC)c(OC)c(OC)c2)c(OC)c1 (centres undefined) | -6.4 | 8.6
O=C1CSC(=O)N1CC(O)Cn1c2ccc(Br)cc2c2cc(Br)ccc21 (centres undefined) | · | 27.2
O=C1NC2(CCN(Cc3ccccc3)CC2)N=C1c1cccc(Cl)c1 | -2.5 | 9.6
Cc1ccc2c(c1)NC(C)(C)c1ssc(=Nc3ccc(Cl)cc3Cl)c1-2 | · | 61.6*
O=C(Nc1ccc(Cn2cncn2)cc1)c1cccc(Cl)c1 | 1.1 | -9.4
Brc1ccc2[nH]c3c(c2c1)CCCC3NCc1ccccc1 (centres undefined) | -1.2 | 100.3*
N#CC1=C(N)C(C#N)(C#N)C(c2cccc([N+](=O)[O-])c2)C2CCCC=C12 (centres undefined) | 6.9 | 53.0*
COc1ccc(Cl)cc1C(=O)Nc1nc2ccc(S(C)(=O)=O)cc2s1 | 0.9 | 1.0
Cc1ccccc1NC(=O)CN(C)S(=O)(=O)c1ccc2[nH]c3c(c2c1)CCCC3 | -3.8 | 14.3
O=C(O)c1ccc(C2Nc3ccc(F)cc3C3C=CCC32)cc1 (centres undefined) | -7.6 | 79.0*
Cc1ccnc(Nc2nc(-c3ccccn3)cs2)c1 | -0.9 | 100.0*
CCN(CC)c1ccc(N)c(C)c1 | -8.6 | 58.0*
Cc1ccc(/C=C(\C#N)c2nc(-c3ccc(Br)cc3)cs2)o1 | -1.2 | 14.4
SMILES | Pf apPOL inh | mHTT CaM bind
CCOc1cc(/C=C2\C(=O)NN(c3ccc(C)c(Cl)c3)C2=O)cc(Cl)c1OCC | -11.3 | 41.0
COC(=O)c1ccccc1NC(=O)N1CCC2(CC1)Nc1cc(F)ccc1-n1cccc12 | 2.3 | 46.0
CCCCNC(=O)c1sc2ncn(CC(=O)Nc3cccc(C(F)(F)F)c3)c(=O)c2c1C | -3.9 | 68.0*
Cc1cccc(S(=O)(=O)Nc2ccc(Cl)cc2)c1 | 0.0 | -13.2
Nc1c(C(=O)Nc2ccc(Cl)cc2Cl)sc2[nH]c(=O)c(C(=O)O)cc12 | 6.2 | 7.0
CC(=O)Nc1ccc(NC(NC(=O)c2cccs2)C(=O)c2ccccc2)cc1 (centres undefined) | -4.8 | 9.0
Fc1ccc(N2COc3cc4c(cc3C2)OCO4)cc1 | -6.5 | 9.0
O=C(c1ccccc1I)N1CCN(c2cccc(Cl)c2)CC1 | -2.3 | 76.8*
COCCN=C1Nc2ccccc2NC12CCCN(C(=O)c1ccccn1)C2 (centres undefined) | -5.9 | 5.3
COc1cc(C=C2Oc3cc(O)cc(C)c3C2=O)cc(OC)c1OC | -12.3 | 0.4
COc1ccc(-n2nc3c(c2NC(=O)/C=C/c2cc(OC)c(OC)c(OC)c2)CSC3)cc1 | -7.0 | 34.0
CCc1ccc(C2Nc3ccc4ncccc4c3C3=C2C(=O)CCC3)cc1 (centres undefined) | -3.2 | 37.0
O=C(CCCNC(=O)c1c(F)cccc1F)Nc1cccc2cccnc12 | -4.9 | -11.9
Cc1cccc(N2CCN(C(=O)c3cc(Cl)ccc3Cl)CC2)c1C | 0.1 | -1.0
CC1CCN(C(=O)CCc2nnc(-c3ccc(Cl)cc3)[nH]c2=O)CC1 | -0.5 | 2.0
O=C(Nc1nc(-c2cccnc2)cs1)c1ccc(S(=O)(=O)N2CCc3ccccc32)cc1 | -4.8 | 9.0
O=C1NN(c2ccc(Br)cc2)C(=O)/C1=C/c1cc([N+](=O)[O-])c(Cl)cc1Cl | -3.2 | 95.0*
N#Cc1c(N)nc(SCC(=O)c2ccc(O)c(O)c2)c(C#N)c1-c1cccc(Cl)c1 | 3.5 | 85.0*
O=C(C1CCN(c2nnc(-c3ccccc3)o2)CC1)N1CCC(Cc2ccccc2)CC1 | -7.1 | 69.7*
CC(C)c1ccc(CN2CCCN(C)CC2)cc1 | -11.0 | -2.7
Cc1ccc(O)c(N=Cc2cc(I)ccc2O)c1 | 5.2 | 63.0*
Cc1oc(C(=O)O)cc1COc1cccc2cccnc12 | 0.3 | 73.8*
CC(/C=C/c1ccc(F)cc1)=C\C(=O)O | -4.1 | -0.6
CN(C)CCN(C)Cc1ccc(Br)cc1 | 4.1 | -2.0
COc1ccc(C2Oc3ccc(Cl)cc3C3CC(c4ccco4)=NN32)cc1 (centres undefined) | -16.4 | 37.0
N#CC1C(c2ccc3ccccc3n2)=CN(CC(=O)c2ccc([N+](=O)[O-])cc2)c2ccccc21 (centres undefined) | 75.4* | 32.0
